Data on 44 compounds can be found in PubChem BioAssay AID603 (National Center for Advancing Translational Sciences (NCATS), 2007).

Among all 71,000 compounds or so, about 180 (0.25%) were called active. The call rests on the fitted dose curve; in most records, active means well fitted curve in the direction sought with a large enough effect; inconclusive means small, poorly fitted or top-dose-only effect; inactive means flat fitted curve, though single readings scatter. The sample as a whole holds a higher share of actives than the screen did.
On the % scale 0 is the no-effect control and ±100 the full control effect.

This assay concerns DNA polymerase III holoenzyme (E. coli). Briefly: qHTS Assay for Inhibitors of DNA Polymerase III Holoenzyme System. The settings on record: reconstituted DNA polymerase III holoenzyme replication, biochemical; series mostly up to 57.1 µM; activity change, negative = inhibition: at the top concentration. As to the method: NIH Molecular Libraries Screening Centers Network [MLSCN]
NIH Chemical Genomics Center [NCGC]
Assay Provider: Charles McHenry, University of Colorado
E. coli DNA polymerase III holoenzyme complex was assayed for DNA production by fluorescent detection of the double-stranded DNA product with PicoGreen dye. The holoenzyme complex was reconstituted from the following purified protein components: DNA Polymerase III, beta subunit processivity factor, SSB single-stranded DNA binding protein, and Primase. Single-stranded, circular M13Gori was used as a substrate with dNTPs and NTPs also supplied to the substrate reagent. Compounds from the NCGC collection were incubated with the holoenzyme mixture for 15 min at room temperature to allow binding to occur, and then the reaction was started by the addition of substrate. After 30 min incubation at room temperature, PicoGreen solution containing EDTA was added to stop the reaction and to visualize the double-stranded DNA produced. Reaction progress was measured in a ViewLux CCD imager in fluorescence intensity mode by using 480 nm excitation and 540 nm emission filter set.
NCGC Assay Protocol Summary:
Buffer. 50 mM Hepes-KOH, pH 7.5, 5 % Glycerol, 0.02% NP40, 30 mM potassium;
glutamate, 1.5 mM Magnesium Acetate, 16 uM TCEP.
Buffer in columns 3 and 4 as negative control (no enzyme).
Substrate solution: 5 uM each dATP, dGTP, dCTP and TTP, 50 uM each GTP, CTP, UTP and 200 uM ATP, 1.4 nM M13gori (final concentrations).
Enzyme: 154 nM SSB, 2 nM Primase, 1 nM Beta, 0.35 nM Pol III (final concentrations).
PicoGreen/EDTA: 10 mM Tris-HCl, 10 mM EDTA, 5 uM PicoGreen (final concentrations).
Control titration: ChemBridge 5805060 (from 10 mM, then 1:2, in duplicate) was pin-transferred to upper half of column 2.
Three uL of holoenzyme mixture were dispensed to 1536-well Greiner black solid bottom plates. Compounds and controls (23 nL) were transferred via Kalypsys PinTool. The plates were incubated for 15 min at room temperature, and then 1 uL of substrate solution was added to start the reaction. After room temperature incubation for 35 minutes, 1 uL of PicoGreen solution was added to each well and the plates were read 480 nm excitation and 540 nm emission using ViewLux (Perkin-Elmer) High-throughput CCD imager and fluorescence protocol settings.
Keywords: NIH Roadmap, MLSCN, MLI, MLSMR, qHTS, NCGC, DNA Polymerase III, DNAPol3, DNAPoly3, DNA replication targets
Turning to `COc1ccc(-n2ncc3c(N4CCCc5ccccc54)ncnc32)cc1`, the “activity change, negative = inhibition” value was 0.2% (inactive).
The same measure, in the same setting: the figure for `CC(C)NC(=O)CCCn1c(=S)[nH]c2cc3c(cc2c1=O)OCO3` is -4.2% (inactive); for `CC(=O)N1[C@H](C)C=C[C@]1(Cc1ccccc1)C(=O)NCc1ccccn1` it is 10.3% (inactive).
On to `CC(=O)N=c1ncn(CC(COC(C)=O)OC(C)=O)c2nc[nH]c12` (centres undefined), for which the “activity change, negative = inhibition” value was -5.5% (inactive).
Turning to `COc1cccc2sc(Nc3nc(C)c(C(C)=O)s3)nc12`, the “activity change, negative = inhibition” value was -4.5% (inactive).
The same measure, in the same setting: the figure for `CS(=O)(=O)N1CCC2(CC1)CN(c1ccncc1)C2` is -4.4% (inactive).
As to `CCCC[C@@H]1C[C@H]1C(NC(=O)c1ccco1)c1ccc(C(=O)OC)cc1` (some centres undefined), the “activity change, negative = inhibition” value was -5.4% (inactive).
For `C/C(=C\c1ccco1)C1Nc2cccc3cccc(c23)N1`, the Potency was 3.16 µM (active).
As for `Cn1c(C(=O)NCCc2ccsc2)cc2c(=O)n(C)c3ccccc3c21`, the “activity change, negative = inhibition” value is -10% (inactive).
As to `C[N+](C)(CCCCCC[N+](C)(C)CCCN1C(=O)c2cccc3cccc(c23)C1=O)CCCN1C(=O)c2cccc3cccc(c23)C1=O`, the Potency is 15.8 µM (active).
With `CN(C)c1ncc2nc(-c3ccc(F)cc3)c(=O)n(Cc3ccc(F)cc3)c2n1`, the “activity change, negative = inhibition” value was -10.5% (inactive).
Still for that read-out and setting: the figure for `COCCn1nnnc1C(c1ccccc1Cl)N1CCN(c2ccccc2OC)CC1` (centres undefined) is -7.9% (inactive).
The same measure, in the same setting: the figure for `CC(C)C[C@@H](CC(=O)N[C@@H](CCC(=O)O)CC(=O)O)NC(=O)[C@@H]1CCCC[C@H]1NC(=O)C[C@@H](NC(=O)C[C@H](Cc1c[nH]c2ccccc12)NC(=O)[C@@H]1CCCC[C@H]1N)C(C)C` is 1.5% (inactive).
As for `O=C(O)c1ccc(C(=O)c2ccccc2C(=O)O)cc1C(=O)O`, the Potency is 3.98 µM (active).
Regarding `COc1ccccc1NC(=O)C1=C(C)Nc2nnnn2C1c1cccc(Br)c1` (centres undefined), the “activity change, negative = inhibition” value is -0.8% (inactive).
Still for that read-out and setting: to `Cc1cn(C2C=CC(CO)O2)c(=O)[nH]c1=O` (centres undefined) belongs 0% (inactive); to `O=C(c1ccncc1)N1CCC2(CCN(Cc3cc(C(F)(F)F)cc(C(F)(F)F)c3)CC2)CC1`, -6.3% (inactive); to `Oc1ccccc1CNCc1ccccc1O`, -9.4% [at 11.4 µM] (inactive).
The same measure, in the same setting: to `COC(=O)C1(Cc2ccccc2)C=C2C(=C(C)C(=O)C2C)CN1` (centres undefined) belongs -5.5% (inactive).
On the same count and under the same terms, to `N#C/C=C1\Sc2ccccc2C(=O)N1CC(=O)N1CCN(S(=O)(=O)c2ccccc2)CC1` belongs 8.5% (inactive).
For `Cc1cc(C)nc(SCc2ccccc2C#N)n1`, the “activity change, negative = inhibition” value is -13.8% (inactive).
Still for that read-out and setting: to `CCn1c(CSc2ncccn2)nnc1SCC(=O)N1c2ccccc2CC1C` (centres undefined) belongs -3.1% (inactive); to `COc1ccccc1CCn1c(=O)c(-c2cn(C)c3ccccc23)nc2cncnc21`, -6.9% (inactive).
Consider `C[N+]1(CCN=C=NC2CCCCC2)CCOCC1`, for which the activity change, negative = inhibition was -1.6% [at 11.4 µM] (inactive).
On to `COc1ccccc1CNc1ncnc2ccc(-c3c(C)noc3C)cc12`, for which the “activity change, negative = inhibition” value is -1.2% (inactive).
Same read-out and setting: to `N#Cc1c(N)sc2c1CCN(C(=O)OCc1ccccc1)C2` belongs -0.3% (inactive).
As to `O=C(C1CCCO1)N1CCC(c2nc3ccccc3[nH]2)CC1` (centres undefined), the “activity change, negative = inhibition” value is -5.1% (inactive).
Same read-out and setting: to `O=C(NCCCCO)C(F)(F)C(F)(F)C(F)(F)C(=O)NCCCCO` belongs -1.7% (inactive); to `CCN1C(=O)/C(=C2\SC(N3CCCCC3)=NC2=O)c2ccccc21`, 0.9% (inactive).
The same measure, in the same setting: to `C=CCOC(=O)c1ccccc1C(=O)OCC=C` belongs 8.7% (inactive); to `N#Cc1ccc(CN2CCCC3(CCN(C(=O)c4ccco4)CC3)C2)cc1`, 22.9% (inactive).
Still for that read-out and setting: the figure for `CCOC(=O)c1c(C2CC2)csc1NC(=O)CSCc1c(C)noc1C` is -5.2% (inactive); for `O=C(c1cc(C(F)(F)F)cc(C(F)(F)F)c1)N1CCC[C@@]2(CCN(c3ccccn3)C2)C1` it is -5.9% (inactive).
Take `COc1ccccc1CNc1ncncc1-c1cccnc1`: the “activity change, negative = inhibition” value was -5.7% (inactive).
The same measure, in the same setting: to `CCC(C)(C)n1nnnc1C(c1cccs1)N1CCN(c2nc3ccccc3s2)CC1` (centres undefined) belongs -3.1% (inactive); to `O=C1c2ccccc2C(=O)N1CCCSc1ccccc1`, -7.1% [at 11.4 µM] (inactive).
The same measure, in the same setting: the figure for `Cc1ccccc1C(=O)O` is 1.3% (inactive).
With `Cc1cccc(C(=O)O)c1`, the “activity change, negative = inhibition” value is 7.4% (inactive).
In the case of `COc1ccccc1-c1c(C)nn2c(C)c(C(C)=O)cnc12`, the “activity change, negative = inhibition” value is -6.3% (inactive).
Still for that read-out and setting: to `CC(C)C[C@@H](CC(=O)N[C@@H](CCC(=O)O)CC(=O)O)NC(=O)[C@@H]1CCCC[C@H]1NC(=O)C[C@@H](NC(=O)C[C@H](CO)NC(=O)[C@@H]1CCCC[C@H]1N)C(C)C` belongs -7.3% (inactive); to `Cc1cccc(N2CCN(C(=O)c3cc4c(=O)[nH]c5ccccc5c4n3C)CC2)c1C`, -6.2% (inactive); to `O=C(c1cc(C(F)(F)F)cc(C(F)(F)F)c1)N1CCC2(CC1)CN(c1ccncc1)C2`, -0.9% (inactive).
In the case of `O=C(Oc1ccc2c(c1)CN(Cc1ccccc1)CO2)c1ccccc1`, the activity change, negative = inhibition was -3% [at 11.4 µM] (inactive).
In the case of `CCNC(=S)NCC`, the “activity change, negative = inhibition” value is 9.5% (inactive).
